From article PMC7862700, “An all-to-all approach to the identification of sequence-specific readers for epigenetic DNA modifications on cytosine”

What was measured:
Assay in all cases: DAPPL (digital affinity profiling via proximity ligation, sequencing); 10 mM Tris-HCl pH 7.5, 50 mM NaCl, 1 mM DTT, 4% glycerol, room temperature, 30 min; GST-TFs on glutathione beads, 16-mer random dsDNA library, 0.1% formaldehyde crosslink after washing; high values mean tight binding
Details in all cases: protein: recombinant; tags: N-terminal GST; dsDNA, one strand shown
SPIC = target: T1, SPIC (Homo sapiens, UniProt Q8N5J4 1-248)
T1 sequence: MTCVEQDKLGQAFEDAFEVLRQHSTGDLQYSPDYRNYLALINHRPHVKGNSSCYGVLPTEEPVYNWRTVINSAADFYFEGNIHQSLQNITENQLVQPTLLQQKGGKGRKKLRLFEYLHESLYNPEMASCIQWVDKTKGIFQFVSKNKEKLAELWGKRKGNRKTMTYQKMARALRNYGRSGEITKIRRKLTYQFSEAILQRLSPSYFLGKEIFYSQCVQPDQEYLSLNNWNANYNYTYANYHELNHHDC
Method in brief: (§1)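 Binding signal is each hexamer's read frequency for a factor divided by its frequency in the tag-only sample. The factors were GST-fused human transcription factors from yeast, captured on glutathione beads, DNA-barcoded and pooled with that sample. Pools were incubated with 200 nmole of a random double-stranded 16-mer DNA library in Tris/NaCl/DTT/glycerol buffer at room temperature for 30 min, then washed, crosslinked with 0.1% formaldehyde, proximity-ligated with BsaI/T4 ligase (1 h, 37 °C), PCR-amplified and sequenced on an Illumina NextSeq500.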

ELF4 = ELF4 (Homo sapiens, UniProt Q99607 1-663)
ELF4, sequence (Q99607 whole entry): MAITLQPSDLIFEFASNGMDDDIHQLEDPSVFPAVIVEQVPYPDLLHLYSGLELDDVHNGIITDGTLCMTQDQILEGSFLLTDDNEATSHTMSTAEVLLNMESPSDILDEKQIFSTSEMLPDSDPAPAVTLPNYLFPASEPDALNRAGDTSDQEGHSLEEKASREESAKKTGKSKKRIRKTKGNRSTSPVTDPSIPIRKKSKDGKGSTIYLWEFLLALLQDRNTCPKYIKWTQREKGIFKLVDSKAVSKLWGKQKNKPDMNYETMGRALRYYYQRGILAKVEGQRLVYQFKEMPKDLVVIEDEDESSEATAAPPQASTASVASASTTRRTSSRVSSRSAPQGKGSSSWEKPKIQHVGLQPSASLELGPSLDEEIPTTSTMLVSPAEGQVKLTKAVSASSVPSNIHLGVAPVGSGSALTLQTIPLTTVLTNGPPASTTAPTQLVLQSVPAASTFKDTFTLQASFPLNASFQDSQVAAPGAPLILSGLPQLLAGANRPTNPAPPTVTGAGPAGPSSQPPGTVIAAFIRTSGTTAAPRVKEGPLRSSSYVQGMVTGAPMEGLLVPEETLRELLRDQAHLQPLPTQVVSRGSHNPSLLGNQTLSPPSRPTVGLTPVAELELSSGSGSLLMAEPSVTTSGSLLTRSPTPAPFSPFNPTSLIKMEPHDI
Method in brief: as §1

ELK4 = target: T2, ELK4 (Homo sapiens, UniProt P28324-2 1-405)
T2 sequence: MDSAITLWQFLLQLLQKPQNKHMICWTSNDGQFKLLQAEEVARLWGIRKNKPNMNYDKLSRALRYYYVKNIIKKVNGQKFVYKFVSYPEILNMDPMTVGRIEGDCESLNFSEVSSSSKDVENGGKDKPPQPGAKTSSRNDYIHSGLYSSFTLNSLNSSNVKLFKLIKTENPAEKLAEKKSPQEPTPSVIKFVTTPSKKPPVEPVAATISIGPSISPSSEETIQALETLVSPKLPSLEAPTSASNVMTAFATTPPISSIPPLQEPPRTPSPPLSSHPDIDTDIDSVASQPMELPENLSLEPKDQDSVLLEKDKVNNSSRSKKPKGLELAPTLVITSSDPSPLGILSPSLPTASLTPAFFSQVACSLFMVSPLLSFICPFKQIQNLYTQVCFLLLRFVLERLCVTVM
Method in brief: as §1

ETV2 = target: T3, ETV2 (Homo sapiens, UniProt O00321 1-342)
T3 sequence: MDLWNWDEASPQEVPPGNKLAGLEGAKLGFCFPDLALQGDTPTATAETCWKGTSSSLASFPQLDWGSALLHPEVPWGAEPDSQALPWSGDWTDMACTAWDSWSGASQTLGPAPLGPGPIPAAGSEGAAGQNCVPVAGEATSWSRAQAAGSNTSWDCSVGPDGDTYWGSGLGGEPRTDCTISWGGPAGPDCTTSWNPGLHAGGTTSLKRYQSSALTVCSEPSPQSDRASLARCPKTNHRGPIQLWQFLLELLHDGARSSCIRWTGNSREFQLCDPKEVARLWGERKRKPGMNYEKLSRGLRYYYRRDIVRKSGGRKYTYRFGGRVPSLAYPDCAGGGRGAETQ
Method in brief: as §1

ETV1 = ETV1 (Homo sapiens, UniProt P50549 1-477)
ETV1, sequence (P50549 whole entry): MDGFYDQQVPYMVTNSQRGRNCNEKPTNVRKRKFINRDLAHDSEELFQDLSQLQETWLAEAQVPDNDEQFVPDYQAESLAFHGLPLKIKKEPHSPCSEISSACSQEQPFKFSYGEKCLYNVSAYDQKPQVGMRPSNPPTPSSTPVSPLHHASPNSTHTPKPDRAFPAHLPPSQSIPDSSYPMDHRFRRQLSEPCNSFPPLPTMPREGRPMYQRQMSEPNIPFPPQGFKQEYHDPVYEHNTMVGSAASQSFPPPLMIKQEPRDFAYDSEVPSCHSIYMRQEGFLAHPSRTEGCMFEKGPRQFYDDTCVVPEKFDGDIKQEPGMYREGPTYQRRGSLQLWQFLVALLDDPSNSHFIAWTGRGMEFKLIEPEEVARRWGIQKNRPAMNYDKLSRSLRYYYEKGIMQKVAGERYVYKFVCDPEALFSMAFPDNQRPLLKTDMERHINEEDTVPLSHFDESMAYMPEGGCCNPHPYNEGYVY
Method in brief: as §1

ERF = target: T4, ERF (Homo sapiens, UniProt P50548 1-548)
T4 sequence: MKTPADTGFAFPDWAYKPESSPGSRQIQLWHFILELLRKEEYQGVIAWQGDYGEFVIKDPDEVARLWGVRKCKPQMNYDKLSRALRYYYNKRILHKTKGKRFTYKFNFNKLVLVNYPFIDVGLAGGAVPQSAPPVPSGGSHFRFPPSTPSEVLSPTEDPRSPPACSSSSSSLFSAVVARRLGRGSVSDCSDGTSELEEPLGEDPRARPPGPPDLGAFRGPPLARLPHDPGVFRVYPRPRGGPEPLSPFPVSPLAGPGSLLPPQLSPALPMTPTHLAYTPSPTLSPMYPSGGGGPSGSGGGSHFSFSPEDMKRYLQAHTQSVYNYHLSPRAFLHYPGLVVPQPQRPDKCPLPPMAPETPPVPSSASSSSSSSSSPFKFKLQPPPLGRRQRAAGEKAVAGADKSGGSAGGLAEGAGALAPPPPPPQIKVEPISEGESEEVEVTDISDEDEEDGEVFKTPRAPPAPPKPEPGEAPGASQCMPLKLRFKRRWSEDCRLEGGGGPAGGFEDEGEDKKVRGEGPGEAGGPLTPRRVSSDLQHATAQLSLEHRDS
Method in brief: as §1

SPDEF = target: T5, SPDEF (Homo sapiens, UniProt O95238 1-335)
T5 sequence: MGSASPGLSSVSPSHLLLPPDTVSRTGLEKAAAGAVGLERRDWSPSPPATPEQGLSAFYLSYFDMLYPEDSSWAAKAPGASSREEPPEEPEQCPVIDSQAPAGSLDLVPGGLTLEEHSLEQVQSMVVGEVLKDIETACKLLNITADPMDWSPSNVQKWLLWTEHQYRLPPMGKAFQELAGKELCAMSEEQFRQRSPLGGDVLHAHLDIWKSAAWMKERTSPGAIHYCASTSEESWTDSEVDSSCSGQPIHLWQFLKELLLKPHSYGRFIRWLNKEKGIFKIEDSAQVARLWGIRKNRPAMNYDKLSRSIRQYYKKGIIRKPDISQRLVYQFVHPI
Method in brief: as §1

ETV7 = target: T6, ETV7 (Homo sapiens, UniProt Q9Y603 1-341)
T6 sequence: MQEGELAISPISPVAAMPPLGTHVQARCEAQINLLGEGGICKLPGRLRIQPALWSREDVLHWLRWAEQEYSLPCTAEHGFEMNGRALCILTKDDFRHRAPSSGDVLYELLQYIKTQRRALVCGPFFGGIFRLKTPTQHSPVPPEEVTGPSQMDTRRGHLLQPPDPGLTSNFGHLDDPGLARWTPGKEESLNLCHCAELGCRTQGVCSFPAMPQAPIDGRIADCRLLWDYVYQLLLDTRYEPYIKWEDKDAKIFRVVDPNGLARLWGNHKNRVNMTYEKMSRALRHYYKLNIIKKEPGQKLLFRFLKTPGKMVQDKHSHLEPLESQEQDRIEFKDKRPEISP
Method in brief: as §1

ELF5 = target: T7, ELF5 (Homo sapiens, UniProt Q9UKW6-2 1-255)
T7 sequence: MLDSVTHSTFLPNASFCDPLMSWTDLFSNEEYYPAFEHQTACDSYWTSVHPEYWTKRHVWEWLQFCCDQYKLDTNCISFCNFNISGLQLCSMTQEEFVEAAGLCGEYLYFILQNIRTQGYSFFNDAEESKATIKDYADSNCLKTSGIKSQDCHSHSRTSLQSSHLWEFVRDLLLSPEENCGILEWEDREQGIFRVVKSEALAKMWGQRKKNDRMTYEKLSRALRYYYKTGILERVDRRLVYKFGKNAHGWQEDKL
Method in brief: as §1

ETV3 = target: T8, ETV3 (Homo sapiens, UniProt P41162-2 1-143)
T8 sequence: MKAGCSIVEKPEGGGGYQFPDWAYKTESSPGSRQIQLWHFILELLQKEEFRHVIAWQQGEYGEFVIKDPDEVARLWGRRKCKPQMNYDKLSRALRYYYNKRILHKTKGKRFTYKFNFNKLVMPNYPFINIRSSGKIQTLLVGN
Method in brief: as §1

ETV6 = ETV6 (Homo sapiens, UniProt P41212 1-452)
ETV6, sequence (P41212 whole entry): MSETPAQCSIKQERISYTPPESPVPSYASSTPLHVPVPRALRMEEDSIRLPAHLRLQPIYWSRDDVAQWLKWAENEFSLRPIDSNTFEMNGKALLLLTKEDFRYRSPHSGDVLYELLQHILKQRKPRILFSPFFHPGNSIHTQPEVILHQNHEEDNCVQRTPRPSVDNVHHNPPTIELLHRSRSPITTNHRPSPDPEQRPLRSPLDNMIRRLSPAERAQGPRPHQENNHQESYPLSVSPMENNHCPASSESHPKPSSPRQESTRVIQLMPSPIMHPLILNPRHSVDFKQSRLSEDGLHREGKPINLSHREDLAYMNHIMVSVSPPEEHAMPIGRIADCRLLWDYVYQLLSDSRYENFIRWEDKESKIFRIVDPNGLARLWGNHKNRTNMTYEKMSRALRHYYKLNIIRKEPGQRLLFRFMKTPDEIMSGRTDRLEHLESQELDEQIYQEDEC
Method in brief: as §1

Sequence: ACCACG
- binding signal (SPIC): 1.08 fold enrichment (6-mer frequency, TF over GST control)
- binding signal (ELF4): 1.05 fold enrichment (6-mer frequency, TF over GST control)
- binding signal (ELK4): 1.11 fold enrichment (6-mer frequency, TF over GST control)
- binding signal (ETV2): 1.09 fold enrichment (6-mer frequency, TF over GST control)
- binding signal (ETV1): 1.05 fold enrichment (6-mer frequency, TF over GST control)
- binding signal (ERF): 1.03 fold enrichment (6-mer frequency, TF over GST control)
- binding signal (SPDEF): 1.06 fold enrichment (6-mer frequency, TF over GST control)
- binding signal (ETV7): 1.04 fold enrichment (6-mer frequency, TF over GST control)
- binding signal (ELF5): 1.02 fold enrichment (6-mer frequency, TF over GST control)
- binding signal (ETV3): 1.04 fold enrichment (6-mer frequency, TF over GST control)
- binding signal (ETV6): 1.02 fold enrichment (6-mer frequency, TF over GST control)
